TCR act: activates T cell receptor signaling; AID 504894; 330,000 tested, under 10 active; primary human leukocytes, anti-CD3, IL-2 HTRF, 48 h; Potency, µM (doses to about 9.22 µM), for inactives: at the highest dose activation of IL-2 secretion, hits mostly activators; note: % of control where 0% means no effect
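1) Mix primary human leukocytes, a-CD3 beads and compound. 2) Incubate 48 hr. 3) Add HTRF IL-2 reagents (a-IL-2-K, a-IL-2-d2).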
Chronic BCR inh: blocks chronic active B-cell receptor signaling. AID 493014. ABC-DLBCL IkBa-CBG/CBR reporter, luminescence ratio, 4 h. hit rate 0.05% among 340,000. Potency, µM (top dose mostly 46.1 µM), without a hit: top-dose activity change, negative = inhibition, most hits filed as inhibitors; active = well fitted inhibition curve with a large enough effect in the signal ratio, with a control signal flat, not every such curve was filed as active; inconclusive = small, poorly fitted or top-dose-only effect, or effect the other way, or a change in a side signal; the % refers to the signal ratio;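 note: potency is the fitted concentration of half-maximal effect; plate controls were basal doxycycline-induced cells for no effect and cells given 10 µM MG132 for full effect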
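TMD8 human ABC-DLBCL cells with doxycycline-inducible IκBα–green luciferase fusion and unfused red luciferase, in 0.5% FBS medium; compounds up to 46 uM, 4 h at 37C. Green/red luminescence ratio, filter-overlap corrected, fitted to concentration-response curves.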
ASM inhibitor: inhibitors of human secretory acid sphingomyelinase; P17405; placental ASM, HMU-PC fluorogenic substrate, 60 min; Potency, µM (highest dose often 57.5 µM), for inactives: at the top dose activity change, negative = inhibition, usual class: inhibitors; hit rate 0.006% among 340,000; AID 504937; note: potency is the fitted concentration of half-maximal effect
Target sequence (P17405 47-631 limits assumed): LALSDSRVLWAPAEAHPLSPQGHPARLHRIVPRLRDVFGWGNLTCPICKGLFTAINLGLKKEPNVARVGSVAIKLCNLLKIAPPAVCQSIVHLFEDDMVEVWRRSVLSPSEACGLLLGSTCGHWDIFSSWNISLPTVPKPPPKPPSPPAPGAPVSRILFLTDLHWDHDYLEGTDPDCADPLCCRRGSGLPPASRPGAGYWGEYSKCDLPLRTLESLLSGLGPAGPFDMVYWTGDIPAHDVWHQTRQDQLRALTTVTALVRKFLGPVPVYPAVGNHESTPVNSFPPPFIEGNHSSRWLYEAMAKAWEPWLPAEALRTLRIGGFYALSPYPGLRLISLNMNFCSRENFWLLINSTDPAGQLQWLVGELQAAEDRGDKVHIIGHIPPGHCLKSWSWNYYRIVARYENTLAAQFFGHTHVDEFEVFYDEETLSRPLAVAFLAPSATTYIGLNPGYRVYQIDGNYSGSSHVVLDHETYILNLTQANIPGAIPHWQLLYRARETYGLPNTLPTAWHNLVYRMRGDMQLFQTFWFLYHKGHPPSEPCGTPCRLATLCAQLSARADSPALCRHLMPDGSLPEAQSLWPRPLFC
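HMU-PC0 cleavage (9 uM final) by human placental ASM, 60 min at 37 °C following 10 min compound exposure at RT; stopped at pH 10, fluorescence Ex 386/Em 447 nm.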
CCT chaperon mod: modulators of cytosolic chaperonin (CCT/TRiC) activity; AID 651819; activity change, % (concentration not given with the values), hits read low; purified chaperonin ATPase assay, HTRF ADP detection, 30 min; hit rate 0.3% among 360,000; in the data active = activity change below about -30%; note: % is set by controls: 0 for no effect and ±100 for the full control effect
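Enzyme 40 or 20 nM (batch-dependent) in Tris pH 7.4/KCl/MgCl2/DTT; cpd 76 uM single point; ATP 10 uM; 30 min 37 °C; Transcreener ADP HTRF detection, 30 min RT; ratio 665/615.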
Tb PFK inh-1: T. brucei PFK enzyme inhibition. T. brucei PFK, ADP-Glo luminescence. Potency, µM (doses to about 57.5 µM), for the others: top-dose activity, negative = inhibition, most hits filed as inhibitors. hit rate 0.17% among 330,000. AID 485367;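 note: potency is the fitted concentration of half-maximal effect; 0% = uninhibited 1x PFK enzyme wells and -100% = no-enzyme wells; nearly all actives have a fitted effect of over 60% in size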
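In TEA buffer at pH 8.0 with 5 mM MgCl2, enzyme (1.25 nM) converted F6P (0.5 mM) and ATP (0.1 mM) for 45 min at room temperature. ADP product was read by luciferase luminescence.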
TbPFK ATP: Tb phosphofructokinase inhibition, orthogonal luminescence; hit rate 47% among 1,100; Potency, µM (doses to about 57.5 µM), without a hit: top-dose inhibition; Tb PFK enzyme, ATP depletion, Kinase-Glo Plus luminescence; shares compounds with Tb PFK inh-1; calls by dose curve; note: potency is the fitted concentration of half-maximal effect; nearly all actives have a fitted effect of over 60% in size
Tb PFK inh-2: validation of T. brucei phosphofructokinase inhibitors. purified T. brucei PFK, ADP-Glo luminescence, 45 min. Potency, µM (doses to about 57.5 µM), for inactives: at the top dose activity change, negative = inhibition, usual class: inhibitors. hit rate 41% among 1,100. AID 504637. shares compounds with Tb PFK inh-1;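 note: potency is the fitted concentration of half-maximal effect; plate controls were full PFK enzyme control for no effect and no enzyme control for full effect; nearly all actives have a fitted effect of over 60% in size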
An asterisk follows results filed as active; [ ] = another dose, or the depositor's remark. Sampled rows, rich in hits. Any-hit rate of the full collection: about 0.49%. Unless noted, calls come from the whole dose curve; as a rule, active = well fitted curve in the direction sought with a large enough effect; inconclusive = small, poorly fitted or top-dose-only effect, or another doubt; inactive = no such curve, though single readings can be large; an effect the other way counts as inactive or inconclusive.

For Cn1cccc1/C=C1\SC(=S)N(CC(=O)O)C1=O the results were TCR act 0%[46.1 µM], Chronic BCR inh 4%, ASM inhibitor -9%, CCT chaperon mod -2 and Tb PFK inh-1 inconclusive.
CCOC(=O)CNC(=O)N1Cc2cc(N3CCOCC3)ccc2-n2nncc2C1 was read as CCT chaperon mod -2.
O=C(C1CCCCC1)N1Cc2ccccc2-n2nncc2C1 was read as CCT chaperon mod 0.
CSS(=O)(=O)c1cccc2cccnc12 was read as TCR act -2%, Chronic BCR inh inconclusive, ASM inhibitor 0%, CCT chaperon mod 0, Tb PFK inh-1 17µM*, TbPFK ATP 21µM* and Tb PFK inh-2 30µM*.
CC1(C)C(C(=O)NCc2ccco2)C1(C)C was read as TCR act -2%, Chronic BCR inh 1%, ASM inhibitor -2%, CCT chaperon mod 2 and Tb PFK inh-1 -3%.
`Nc1c(C(=O)NC2CC2)sc2nc3c(c(-c4ccco4)c12)CC/C3=C/c1ccco1` gave TCR act -7%[46.1 µM], Chronic BCR inh 0%, ASM inhibitor 13%, CCT chaperon mod 1, Tb PFK inh-1 6.7µM*, TbPFK ATP inconclusive and Tb PFK inh-2 inconclusive.
`CN1CCc2cc(O)c(O)cc2C(c2ccccc2)C1` (stereo not drawn) gave TCR act 1%, Chronic BCR inh 3%, ASM inhibitor -14%, CCT chaperon mod 0, Tb PFK inh-1 inconclusive, TbPFK ATP inconclusive and Tb PFK inh-2 inconclusive.
O=[N+]([O-])c1ccc(CSc2nnc(-c3cnccn3)o2)cc1 was read as Chronic BCR inh -4%, ASM inhibitor 2%, CCT chaperon mod 0, Tb PFK inh-1 24µM*, TbPFK ATP inconclusive and Tb PFK inh-2 inconclusive.
Screening O=C1NC(=O)N(Cc2ccc(F)cc2)C(=O)/C1=C\C=C\c1ccco1 returned TCR act 0%, Chronic BCR inh inconclusive, ASM inhibitor -8%, CCT chaperon mod 1 and Tb PFK inh-1 inconclusive.
O=C(O)c1ccc2c(c1)C1C(Cl)C(Sc3ccccc3[N+](=O)[O-])CC1C(c1cccc([N+](=O)[O-])c1)N2 (stereo not drawn) was read as TCR act 4%, Chronic BCR inh -15%, ASM inhibitor -15%, CCT chaperon mod 0 and Tb PFK inh-1 inconclusive.
`Cc1c(C)c2ccc(OCC(=O)N3C[C@H]4C[C@@H](C3)c3cccc(=O)n3C4)c(C)c2oc1=O` gave TCR act 0%, Chronic BCR inh 0%, ASM inhibitor -1%, CCT chaperon mod -2 and Tb PFK inh-1 7%.
O=[N+]([O-])/C(C(Cl)=C(Cl)Cl)=C(\Sc1ccccc1)N1CCCCC1 was read as TCR act 1%, Chronic BCR inh 8%, ASM inhibitor -1%, CCT chaperon mod -2 and Tb PFK inh-1 3%.
COC(=O)[C@@H]1N=C(c2ccc(OC)cc2)O[C@]12C(=O)N(C)c1cccc(Cl)c12 was read as CCT chaperon mod 0.
Screening CCOC(=O)[C@]12Cc3c(cc(OC)c(OC)c3OC)[C@H]1N(CCC(=O)OC)C(=O)c1ccccc12 returned CCT chaperon mod -1.
`COc1cc(NC(=O)c2cccc(C)c2)ccc1NC(=O)c1cc2ccccc2o1` gave TCR act 10%, Chronic BCR inh inconclusive, ASM inhibitor 28%, CCT chaperon mod 0 and Tb PFK inh-1 -8%.
`COc1cc(OC)cc(C(=O)OCC(=O)NCc2ccco2)c1` gave TCR act 1%, Chronic BCR inh inconclusive, ASM inhibitor -3%, CCT chaperon mod -2, Tb PFK inh-1 15µM*, TbPFK ATP inconclusive and Tb PFK inh-2 inconclusive.
CCN1CCN(C(=O)COc2ccc(S(=O)(=O)N3CCOCC3)cc2Cl)CC1 was read as TCR act -2%, Chronic BCR inh 7%, ASM inhibitor 4%, CCT chaperon mod -1 and Tb PFK inh-1 -20%.

Bioassay records (PubChem BioAssay)
